Measurements taken from PubChem BioAssay (NCI).
Compounds without any hit were thinned out: in the full panel of roughly 83,000, 20% have a hit.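 48-hour exposure, single concentration, 96-well plates; percent growth endpoint where 0 means no net growth. Active: below 10.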 Activity calls are given as the source filed them.

Legend:
Experiment in all cases: NCI-60 one-dose screen, 48 h (100 = growth as untreated, 0 = no growth, -100 = all killed)
Conditions in all cases: 10 µM
RPMI-8226 leukemia = system: RPMI-8226 leukemia
OVCAR-8 ovarian = system: OVCAR-8 ovarian
OVCAR-5 ovarian = system: OVCAR-5 ovarian
OVCAR-4 ovarian = system: OVCAR-4 ovarian
SK-OV-3 ovarian = system: SK-OV-3 ovarian
IGROV1 ovarian = system: IGROV1 ovarian
OVCAR-3 ovarian = system: OVCAR-3 ovarian
HS 578T breast = system: HS 578T breast
NCI/ADR-RES ovarian = system: NCI/ADR-RES ovarian
T-47D breast = system: T-47D breast
BT-549 breast = system: BT-549 breast
MDA-MB-435 melanoma = system: MDA-MB-435 melanoma
SW-620 colon = system: SW-620 colon
MCF7 breast = system: MCF7 breast
HCT-116 colon = system: HCT-116 colon
HCC-2998 colon = system: HCC-2998 colon
KM12 colon = system: KM12 colon

Measured: growth

Clc1ccc(Sc2nc(NC3CC3)nc(Sc3ccc(Cl)cc3)n2)cc1
inactive: RPMI-8226 leukemia 62% | OVCAR-8 ovarian 87.4% | OVCAR-5 ovarian 92.9% | OVCAR-4 ovarian 66.3% | SK-OV-3 ovarian 72.8% | IGROV1 ovarian 64.7% | OVCAR-3 ovarian 85.8% | HS 578T breast 96.1% | NCI/ADR-RES ovarian 78.3% | T-47D breast 65% | BT-549 breast 104% | MDA-MB-435 melanoma 87.8% | SW-620 colon 83.3% | MCF7 breast 72% | HCT-116 colon 53.7% | HCC-2998 colon 90.2% | KM12 colon 76.6%

COc1cc(/C=C2\Oc3cc(OCC(=O)c4ccccc4)ccc3C2=O)cc(OC)c1OC
inactive: RPMI-8226 leukemia 107% | OVCAR-8 ovarian 109% | OVCAR-5 ovarian 136% | OVCAR-4 ovarian 109% | SK-OV-3 ovarian 120% | IGROV1 ovarian 55.1% | OVCAR-3 ovarian 110% | HS 578T breast 107% | NCI/ADR-RES ovarian 97.2% | T-47D breast 73.6% | BT-549 breast 128% | MDA-MB-435 melanoma 103% | SW-620 colon 114% | MCF7 breast 99.1% | HCT-116 colon 106% | HCC-2998 colon 120% | KM12 colon 98.9%

CC(=O)/C(=C/c1ccccc1)C(=O)CC(C)C
inactive: RPMI-8226 leukemia 18.4% | OVCAR-8 ovarian 75.2% | OVCAR-5 ovarian 93.9% | OVCAR-4 ovarian 103% | SK-OV-3 ovarian 106% | IGROV1 ovarian 98.8% | OVCAR-3 ovarian 75.1% | HS 578T breast 89.6% | NCI/ADR-RES ovarian 93.5% | T-47D breast 107% | BT-549 breast 98.8% | MDA-MB-435 melanoma 54.3% | SW-620 colon 24.7% | MCF7 breast 50.4% | HCT-116 colon 27.7% | HCC-2998 colon 105% | KM12 colon 72.2%

COc1ccc2c(c1)sc1nc(-c3ccccc3)c(-c3ccc(O)c(OC)c3)n12
inactive: RPMI-8226 leukemia 78.5% | OVCAR-8 ovarian 97.5% | OVCAR-5 ovarian 107% | OVCAR-4 ovarian 102% | SK-OV-3 ovarian 96% | IGROV1 ovarian 72.8% | OVCAR-3 ovarian 83.5% | HS 578T breast 84.6% | NCI/ADR-RES ovarian 64.6% | T-47D breast 111% | BT-549 breast 68.2% | SW-620 colon 39.9% | MCF7 breast 93.4% | HCC-2998 colon 42.5% | KM12 colon 37.1%
active: MDA-MB-435 melanoma -24.6%

CC(=O)C1CCC2C3CC(F)C4=CC(=O)CCC4(C)C3C(O)CC12C (centres undefined)
inactive: RPMI-8226 leukemia 83.4% | OVCAR-8 ovarian 94.2% | OVCAR-5 ovarian 105% | OVCAR-4 ovarian 98.6% | SK-OV-3 ovarian 83.9% | IGROV1 ovarian 97.2% | OVCAR-3 ovarian 114% | HS 578T breast 122% | NCI/ADR-RES ovarian 94.9% | T-47D breast 119% | BT-549 breast 91.2% | MDA-MB-435 melanoma 102% | SW-620 colon 109% | MCF7 breast 94.5% | HCT-116 colon 89.9% | HCC-2998 colon 105% | KM12 colon 111%

C=C1c2c(C)nn(-c3ccc(OC)cc3)c2N(C)C23C[C@@H]1C1(C)c4c(C)nn(-c5ccc(OC)cc5)c4N(C)C(C)(C[C@H]12)C3 (some centres undefined)
active: RPMI-8226 leukemia 4.67%
inactive: OVCAR-8 ovarian 31.8% | OVCAR-5 ovarian 61.7% | OVCAR-4 ovarian 28.1% | SK-OV-3 ovarian 60.2% | IGROV1 ovarian 70.8% | OVCAR-3 ovarian 24% | HS 578T breast 67.4% | NCI/ADR-RES ovarian 35% | T-47D breast 13.4% | BT-549 breast 32.9% | MDA-MB-435 melanoma 34% | SW-620 colon 31.4% | MCF7 breast 20.8% | HCT-116 colon 16.7% | HCC-2998 colon 34.9% | KM12 colon 28.6%

O=C1/C(=C\c2ccc(F)cc2)CN(C(=O)c2ccc([N+](=O)[O-])cc2)C/C1=C\c1ccc(F)cc1
active: RPMI-8226 leukemia -13.3% | HS 578T breast -9.57% | BT-549 breast 5.36% | MDA-MB-435 melanoma -30% | SW-620 colon -58.4% | MCF7 breast -9.52% | HCC-2998 colon -79.1%
inactive: OVCAR-8 ovarian 19.5% | OVCAR-5 ovarian 77.1% | OVCAR-4 ovarian 50.5% | SK-OV-3 ovarian 50.8% | IGROV1 ovarian 33.9% | OVCAR-3 ovarian 10.3% | NCI/ADR-RES ovarian 24.3% | T-47D breast 64.5%

COc1ccc2c(c1)N(CCO)C1=C(C(=O)OC1)C2c1ccc(OC)c(OC)c1 (centres undefined)
active: OVCAR-3 ovarian -18.2% | MDA-MB-435 melanoma -25.9%
inactive: RPMI-8226 leukemia 62.9% | OVCAR-8 ovarian 48.7% | OVCAR-5 ovarian 47.7% | OVCAR-4 ovarian 64.6% | SK-OV-3 ovarian 40.5% | IGROV1 ovarian 53.4% | HS 578T breast 31% | NCI/ADR-RES ovarian 71.8% | T-47D breast 45.5% | BT-549 breast 64.2% | SW-620 colon 17.5% | MCF7 breast 27.3% | HCT-116 colon 26.7% | KM12 colon 18.7%

CC(=O)c1cc(Br)ccc1O
inactive: RPMI-8226 leukemia 105% | OVCAR-8 ovarian 112% | OVCAR-5 ovarian 92.3% | OVCAR-4 ovarian 105% | SK-OV-3 ovarian 126% | IGROV1 ovarian 136% | OVCAR-3 ovarian 118% | HS 578T breast 108% | NCI/ADR-RES ovarian 107% | T-47D breast 114% | BT-549 breast 110% | MDA-MB-435 melanoma 99.1% | SW-620 colon 102% | MCF7 breast 102% | HCC-2998 colon 101% | KM12 colon 102%

CC(=O)c1cc(Cl)ccc1O
inactive: RPMI-8226 leukemia 105% | OVCAR-8 ovarian 109% | OVCAR-5 ovarian 94.3% | OVCAR-4 ovarian 120% | SK-OV-3 ovarian 111% | IGROV1 ovarian 116% | OVCAR-3 ovarian 102% | HS 578T breast 104% | NCI/ADR-RES ovarian 104% | T-47D breast 99.7% | BT-549 breast 105% | MDA-MB-435 melanoma 101% | SW-620 colon 95.9% | MCF7 breast 105% | HCT-116 colon 102% | HCC-2998 colon 97.4% | KM12 colon 96.2%

COc1ccc2c(c1)sc1nc(-c3ccccc3)c(-c3cccnc3)n12
inactive: RPMI-8226 leukemia 79% | OVCAR-8 ovarian 104% | OVCAR-5 ovarian 110% | OVCAR-4 ovarian 88.1% | SK-OV-3 ovarian 108% | IGROV1 ovarian 94.7% | OVCAR-3 ovarian 113% | HS 578T breast 99.7% | NCI/ADR-RES ovarian 96.4% | T-47D breast 93.3% | BT-549 breast 85.1% | MDA-MB-435 melanoma 99.4% | SW-620 colon 97.5% | MCF7 breast 102% | HCT-116 colon 78.5% | KM12 colon 106%

COc1cc2c(cc1OC)N(CCO)C1=C(C(=O)OC1)C2c1ccc(Cl)c(Cl)c1 (centres undefined)
inactive: RPMI-8226 leukemia 92.1% | OVCAR-8 ovarian 103% | OVCAR-5 ovarian 111% | OVCAR-4 ovarian 104% | SK-OV-3 ovarian 106% | IGROV1 ovarian 110% | OVCAR-3 ovarian 112% | HS 578T breast 103% | NCI/ADR-RES ovarian 104% | T-47D breast 88.3% | BT-549 breast 89.4% | MDA-MB-435 melanoma 101% | SW-620 colon 102% | MCF7 breast 95.8% | HCT-116 colon 97.7% | KM12 colon 102%

Cc1nc2c(c(=O)[nH]1)OCN(Cc1ccccc1)C2
inactive: RPMI-8226 leukemia 101% | OVCAR-8 ovarian 99.1% | OVCAR-5 ovarian 109% | OVCAR-4 ovarian 96.1% | SK-OV-3 ovarian 93.7% | IGROV1 ovarian 100% | OVCAR-3 ovarian 103% | HS 578T breast 109% | NCI/ADR-RES ovarian 107% | T-47D breast 97.8% | BT-549 breast 102% | MDA-MB-435 melanoma 112% | SW-620 colon 102% | MCF7 breast 102% | HCC-2998 colon 104% | KM12 colon 104%

CCCCOc1ccc(NC(=O)Nc2nnc(C)s2)cc1
inactive: RPMI-8226 leukemia 80.8% | OVCAR-8 ovarian 90.5% | OVCAR-5 ovarian 102% | OVCAR-4 ovarian 100% | SK-OV-3 ovarian 102% | IGROV1 ovarian 91.6% | OVCAR-3 ovarian 120% | HS 578T breast 116% | NCI/ADR-RES ovarian 93.3% | T-47D breast 77.9% | BT-549 breast 110% | MDA-MB-435 melanoma 101% | SW-620 colon 111% | MCF7 breast 88.1% | HCT-116 colon 94.9% | HCC-2998 colon 93.2% | KM12 colon 103%

COc1ccc2c(c1)C(=O)c1c-2c(OCCN(C)C)nc2ccccc12
active: IGROV1 ovarian -18.7% | SW-620 colon -7.66% | MCF7 breast 6.19%
inactive: RPMI-8226 leukemia 17.4% | OVCAR-8 ovarian 14.3% | OVCAR-5 ovarian 63% | OVCAR-4 ovarian 44.1% | SK-OV-3 ovarian 61% | OVCAR-3 ovarian 30.4% | HS 578T breast 41% | NCI/ADR-RES ovarian 22.8% | T-47D breast 48.2% | BT-549 breast 85.4% | MDA-MB-435 melanoma 33.3% | HCT-116 colon 10.4% | HCC-2998 colon 44.9% | KM12 colon 23.1%

COc1ccc2c(c1)N(CCO)C1=C(C(=O)OC1)C2c1ccccc1 (centres undefined)
active: OVCAR-3 ovarian -40.3% | HS 578T breast -5.25% | NCI/ADR-RES ovarian -2.83% | MDA-MB-435 melanoma -62.9%
inactive: RPMI-8226 leukemia 22% | OVCAR-8 ovarian 29.6% | OVCAR-5 ovarian 66.5% | OVCAR-4 ovarian 69.5% | SK-OV-3 ovarian 19.5% | IGROV1 ovarian 43.3% | T-47D breast 37.6% | BT-549 breast 47.2% | SW-620 colon 13.9% | MCF7 breast 25.4% | HCT-116 colon 25.9% | KM12 colon 17.4%

COc1cc(Cl)cc(-c2nn(-c3cccc(NC(=O)c4ccc(N5CCOCC5)c(C(F)(F)F)c4)c3)cc2-c2ccncc2)c1
inactive: RPMI-8226 leukemia 25.2% | OVCAR-8 ovarian 42.1% | OVCAR-5 ovarian 78.4% | OVCAR-4 ovarian 67.9% | SK-OV-3 ovarian 75.7% | IGROV1 ovarian 96.5% | OVCAR-3 ovarian 69.4% | HS 578T breast 40.7% | NCI/ADR-RES ovarian 46.1% | T-47D breast 49.2% | BT-549 breast 73% | MDA-MB-435 melanoma 63.4% | SW-620 colon 69.2% | MCF7 breast 45.3% | HCT-116 colon 47.7% | HCC-2998 colon 52.3% | KM12 colon 38.4%

COc1cc(Cl)cc(-c2nn(-c3cccc(NC(=O)c4ccc(Cl)c(Cl)c4)c3)cc2-c2ccncc2)c1
inactive: RPMI-8226 leukemia 46% | OVCAR-8 ovarian 58.4% | OVCAR-5 ovarian 79.2% | OVCAR-4 ovarian 58.6% | SK-OV-3 ovarian 80.1% | IGROV1 ovarian 71.6% | OVCAR-3 ovarian 53.4% | HS 578T breast 63.6% | NCI/ADR-RES ovarian 61.4% | T-47D breast 63.2% | BT-549 breast 85.2% | MDA-MB-435 melanoma 80.7% | SW-620 colon 84.2% | MCF7 breast 57.7% | HCT-116 colon 44.1% | HCC-2998 colon 77.8% | KM12 colon 62.3%

O=C1C(c2ccccc2)C2C=CC(C2)N1O (centres undefined)
inactive: RPMI-8226 leukemia 81% | OVCAR-8 ovarian 104% | OVCAR-5 ovarian 119% | OVCAR-4 ovarian 116% | SK-OV-3 ovarian 106% | IGROV1 ovarian 108% | OVCAR-3 ovarian 112% | HS 578T breast 105% | NCI/ADR-RES ovarian 112% | T-47D breast 92.1% | BT-549 breast 136% | MDA-MB-435 melanoma 107% | SW-620 colon 109% | MCF7 breast 104% | HCT-116 colon 104% | HCC-2998 colon 103% | KM12 colon 108%
